# Results from PubChem BioAssay (NCATS).
# Records with an inconclusive call do not appear. The source made the active and inactive calls. Unless noted, the call rests on the fitted dose curve; in most records, active means well fitted curve in the direction sought with a large enough effect; inconclusive means small, poorly fitted or top-dose-only effect, or another doubt; inactive means no such curve, though single readings can be large; an effect the other way counts as inactive or inconclusive.
# Key:
# [1] = biological target: Catechol O-methyltransferase (Homo sapiens) (UniProt P21964); assay: Confirmatory Screen for Target Class Profiling of Small Molecule Inhibitors of Methyltransferases (AID 1745852; calls by dose curve; further: potency means the concentration at half of the fitted maximal effect; on activity change, negative = inhibition: on the % scale 0 is the no-effect control and ±100 the full control effect); conditions: MTase-Glo luminescence, SAH detection, recombinant enzyme; measured here: COMT max response; stronger effect = lower value
# [2] = biological target: Guanidinoacetate N-methyltransferase (Homo sapiens) (UniProt Q14353); assay: as above; conditions: MTase-Glo luminescence, SAH detection, recombinant enzyme; activity change, negative = inhibition: at 57.3 µM (top of the series) unless noted; series mostly up to 57.3 µM
# [3] = biological target: Nicotinamide N-methyltransferase (Homo sapiens) (UniProt P40261); assay: as above; conditions: MTase-Glo luminescence, SAH detection, recombinant enzyme; measured here: NNMT max response; stronger effect = lower value
# [4] = biological target: Phenylethanolamine N-methyltransferase (Homo sapiens) (UniProt P11086); assay: as above; conditions: MTase-Glo luminescence, SAH detection, recombinant enzyme; measured here: PNMT max response; stronger effect = lower value
# [5] = biological target: Rap guanine nucleotide exchange factor 3 (Homo sapiens) (UniProt O95398); assay: Confirmatory qHTS for antagonist of cAMP-regulated guanine nucleotide exchange factor 3 (EPAC1) (AID 1645880); conditions: EPAC1 Rap1B-BODIPY-GDP exchange, fluorescence; series mostly up to 115 µM; further: nearly all actives have a fitted effect of over 55% in size; further: potency means the concentration at half of the fitted maximal effect
# Procedure, shortened: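 Released BODIPY-GDP fluoresces less than Rap1-bound BODIPY-GDP; the signal is followed at 480/540 nm at 5-min intervals over 30 min, after 5 min at room temperature. Reactions contain 100 nM EPAC1, 250 nM RAP1B-BODIPY-GDP and 50 uM GDP; results are normalized to ATA and DMSO.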
# [6] = biological target: Rap guanine nucleotide exchange factor 3 (Homo sapiens) (UniProt O95398); assay: Confirmatory qHTS for agonist of cAMP-regulated guanine nucleotide exchange factor 3 (EPAC1) (AID 1645881); conditions: EPAC1 Rap1B BODIPY-GDP exchange fluorescence, 100% = cAMP control response; series mostly up to 154 µM;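 further: EPAC1 catalysed release of BODIPY-GDP from Rap1B seen as fluorescence loss; nearly all actives have a fitted effect of over 75% in size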
# [7] = biological target: Rap guanine nucleotide exchange factor 4 (Homo sapiens) (UniProt Q8WZA2); assay: Confirmatory qHTS for agonist of cAMP-regulated guanine nucleotide exchange factor 4 (EPAC2) (AID 1645884); conditions: EPAC2 GEF activity, Rap1B-BODIPY-GDP fluorescence, percent relative to cAMP agonist control; series mostly up to 154 µM;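 further: nucleotide exchange releases bodipy-GDP from Rap1 and this lowers its fluorescence; on the % scale 0 is the no-effect control and ±100 the full control effect; nearly all actives have a fitted effect of over 65% in size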
# [8] = biological target: Rap guanine nucleotide exchange factor 4 (Homo sapiens) (UniProt Q8WZA2); assay: Confirmatory qHTS for antagonist of cAMP-regulated guanine nucleotide exchange factor 4 (EPAC2) (AID 1645885); conditions: EPAC2 Rap1B-BODIPY-GDP exchange fluorescence, biochemical; series mostly up to 114 µM; further: on the % scale 0 is the no-effect control and ±100 the full control effect; nearly all actives have a fitted effect of over 25% in size
# [9] = biological target: Rap guanine nucleotide exchange factor 3 (Homo sapiens) (UniProt O95398); assay: Counterscreen qHTS for agonist of cAMP-regulated guanine nucleotide exchange factor 3 (EPAC1) (AID 1645889); conditions: EPAC1 Rap1B-BODIPY-GDP exchange, fluorescence; series mostly up to 154 µM; further: % of control where 0% means no effect; nearly all actives have a fitted effect of over 40% in size
# Procedure, shortened: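 Measured: fluorescence of BODIPY-GDP bound to Rap1B, which falls as exchange proceeds. Conditions include 50 uM competing GDP, 5 and 30 min reads, and a later cAMP challenge for antagonist detection.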
# [10] = Primary qHTS for inhibitors of nuclear receptor binding SET domain protein 2 (NSD2) in an RCH-ACV wild type WT cells (2C) (AID 1645877); conditions: RCH-ACV (leukaemia line) NSD2 WT (2C) viability, CellTiter-Glo, 72 h; series mostly up to 44.9 µM; further: nearly all actives have a fitted effect of over 70% in size; further: potency means the concentration at half of the fitted maximal effect
# [11] = NCATS anti-infectives library activity on HEK293 viability as a counter-qHTS vs the C. elegans viability qHTS (AID 1745854); conditions: HEK293 viability counter-screen; series mostly up to 41.8 µM;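 further: HEK293 cells exposed to compounds for 24 hr before the viability read; on the % scale 0 is the no-effect control and ±100 the full control effect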
# Procedure, shortened: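 Compound titrations (final up to 41.7 uM) were incubated with HEK293 cells for 24 hr at 37C under 5% CO2. Viable cells were quantified with CellTiter-Glo after 10 min at ambient temperature.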
# [12] = Viability counterscreen for antagonist of constitutive androstane receptor (CAR) against the NCATS DSHEA and TCM libraries (AID 1794837); conditions: CAR reporter cell line viability counterscreen, qHTS; series mostly up to 40 µM;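 further: compound exposure lasted 24 h before viability reading; 0% is about no effect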
# Procedure, shortened: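 Counterscreen performed in a 1536-well qHTS format using HepG2-CYP2B6-hCAR cells; samples titrated in the presence of 48 uM CITCO, with viability measured fluorometrically (405/540 nm) after 24 h.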
# [13] = Viability counterscreen for agonist of constitutive androstane receptor (CAR) against the NCATS DSHEA and TCM libraries (AID 1794838); conditions: HepG2 cell viability counterscreen, CAR agonist assay, co-treated with 0.75 µM CAR antagonist; series mostly up to 40 µM;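 further: HepG2 cells with CYP2B6 reporter and hCAR plus 0.75 µM PK11195 antagonist; cells exposed to compound for 24 h; 0% is about no effect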
# Procedure, shortened: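 Multiplexed counterscreen: after 24 h compound exposure with 0.75 uM PK11195, HepG2-CYP2B6-hCAR viability was quantified fluorimetrically (CellTiter-Fluor, 405/540 nm) prior to the ONE-Glo luciferase read.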
# [14] = NCATS anti-infectives library activity on the primary C. elegans qHTS viability assay (AID 1745855; calls by dose curve); conditions: C. elegans worm area imaging, day 7; series mostly up to 41.8 µM
# Procedure, shortened: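 Titration-based screen in worms: eggs hatched overnight in M9, L1 larvae fed TOP10 capsules in S medium with compound, incubated 21 °C for 7 days; fluorescent objects gated by size and intensity at days 0, 3 and 7.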
# Rap guanine nucleotide exchange factor 4 (Homo sapiens), sequence (Q8WZA2 whole entry, looked up): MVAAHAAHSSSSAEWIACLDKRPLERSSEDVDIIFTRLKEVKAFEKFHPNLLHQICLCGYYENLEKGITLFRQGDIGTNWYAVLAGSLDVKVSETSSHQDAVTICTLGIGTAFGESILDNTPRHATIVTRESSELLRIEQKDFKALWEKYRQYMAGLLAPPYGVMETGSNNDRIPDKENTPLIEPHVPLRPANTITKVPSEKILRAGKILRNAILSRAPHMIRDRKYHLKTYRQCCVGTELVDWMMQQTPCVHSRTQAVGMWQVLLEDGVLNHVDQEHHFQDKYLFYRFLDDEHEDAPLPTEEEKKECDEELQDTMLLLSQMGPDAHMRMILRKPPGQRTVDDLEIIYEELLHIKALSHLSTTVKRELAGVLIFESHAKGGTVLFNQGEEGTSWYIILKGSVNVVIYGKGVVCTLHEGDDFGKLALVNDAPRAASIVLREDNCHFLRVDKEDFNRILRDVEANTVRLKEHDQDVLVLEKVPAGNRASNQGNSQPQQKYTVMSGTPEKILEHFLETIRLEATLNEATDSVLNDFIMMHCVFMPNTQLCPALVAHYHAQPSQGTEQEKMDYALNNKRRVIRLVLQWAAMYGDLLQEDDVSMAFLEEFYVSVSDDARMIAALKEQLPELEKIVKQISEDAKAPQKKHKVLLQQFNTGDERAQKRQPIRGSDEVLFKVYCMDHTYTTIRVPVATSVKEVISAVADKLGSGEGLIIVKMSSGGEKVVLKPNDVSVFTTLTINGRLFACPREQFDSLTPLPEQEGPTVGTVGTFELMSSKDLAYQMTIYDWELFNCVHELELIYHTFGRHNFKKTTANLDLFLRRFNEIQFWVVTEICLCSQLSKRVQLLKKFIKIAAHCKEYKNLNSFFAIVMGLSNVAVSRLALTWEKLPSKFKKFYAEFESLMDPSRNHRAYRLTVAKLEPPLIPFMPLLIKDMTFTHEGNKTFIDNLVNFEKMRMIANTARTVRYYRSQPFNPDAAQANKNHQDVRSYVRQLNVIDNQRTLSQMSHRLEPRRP
# Catechol O-methyltransferase (Homo sapiens), sequence (P21964 whole entry, looked up): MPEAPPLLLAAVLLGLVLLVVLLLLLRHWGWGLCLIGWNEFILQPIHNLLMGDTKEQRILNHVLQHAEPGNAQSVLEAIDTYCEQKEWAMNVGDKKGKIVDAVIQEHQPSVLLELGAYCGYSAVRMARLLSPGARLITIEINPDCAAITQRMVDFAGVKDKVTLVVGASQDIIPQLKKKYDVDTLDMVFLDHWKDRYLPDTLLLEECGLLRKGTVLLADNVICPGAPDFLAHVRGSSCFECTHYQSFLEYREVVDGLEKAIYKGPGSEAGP
# Nicotinamide N-methyltransferase (Homo sapiens), sequence (P40261 whole entry, looked up): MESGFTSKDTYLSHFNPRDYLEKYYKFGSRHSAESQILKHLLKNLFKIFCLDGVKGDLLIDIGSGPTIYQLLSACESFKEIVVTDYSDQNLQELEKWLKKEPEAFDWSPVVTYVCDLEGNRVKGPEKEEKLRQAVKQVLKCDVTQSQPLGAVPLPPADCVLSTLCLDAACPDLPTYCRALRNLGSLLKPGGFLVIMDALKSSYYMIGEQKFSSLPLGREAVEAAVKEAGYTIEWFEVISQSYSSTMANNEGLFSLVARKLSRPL
# Rap guanine nucleotide exchange factor 3 (Homo sapiens), sequence (O95398 whole entry, looked up): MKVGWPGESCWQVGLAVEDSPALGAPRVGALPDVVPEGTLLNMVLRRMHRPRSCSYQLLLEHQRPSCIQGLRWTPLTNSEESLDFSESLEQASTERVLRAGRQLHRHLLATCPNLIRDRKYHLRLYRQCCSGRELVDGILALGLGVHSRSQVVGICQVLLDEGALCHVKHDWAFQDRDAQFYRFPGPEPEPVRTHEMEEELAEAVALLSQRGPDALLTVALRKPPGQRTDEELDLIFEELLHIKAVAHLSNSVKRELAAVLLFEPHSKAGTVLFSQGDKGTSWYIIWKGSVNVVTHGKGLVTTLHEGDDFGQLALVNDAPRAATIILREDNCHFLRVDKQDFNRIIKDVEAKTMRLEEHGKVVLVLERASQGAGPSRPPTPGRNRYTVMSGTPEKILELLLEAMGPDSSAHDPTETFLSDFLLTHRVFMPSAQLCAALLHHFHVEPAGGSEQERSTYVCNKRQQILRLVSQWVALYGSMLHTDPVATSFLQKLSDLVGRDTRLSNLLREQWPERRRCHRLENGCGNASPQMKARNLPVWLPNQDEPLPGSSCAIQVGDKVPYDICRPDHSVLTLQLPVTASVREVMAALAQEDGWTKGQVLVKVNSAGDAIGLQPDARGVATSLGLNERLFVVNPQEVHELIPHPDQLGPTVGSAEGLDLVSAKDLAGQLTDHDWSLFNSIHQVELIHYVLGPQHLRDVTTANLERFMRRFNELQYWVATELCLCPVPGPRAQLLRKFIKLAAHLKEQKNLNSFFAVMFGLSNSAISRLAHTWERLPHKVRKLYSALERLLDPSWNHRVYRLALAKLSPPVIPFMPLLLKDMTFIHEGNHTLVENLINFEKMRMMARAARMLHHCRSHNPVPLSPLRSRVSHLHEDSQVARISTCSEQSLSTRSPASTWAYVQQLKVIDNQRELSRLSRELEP
# Phenylethanolamine N-methyltransferase (Homo sapiens), sequence (P11086 whole entry, looked up): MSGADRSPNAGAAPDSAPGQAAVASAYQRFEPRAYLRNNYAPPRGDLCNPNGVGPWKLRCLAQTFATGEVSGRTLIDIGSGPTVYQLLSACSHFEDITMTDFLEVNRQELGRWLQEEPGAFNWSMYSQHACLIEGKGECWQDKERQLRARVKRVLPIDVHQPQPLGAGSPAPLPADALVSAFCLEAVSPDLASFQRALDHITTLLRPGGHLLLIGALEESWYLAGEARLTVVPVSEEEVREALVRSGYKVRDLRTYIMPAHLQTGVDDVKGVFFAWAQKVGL
smiles,measurement,setting,value
C=C1C(=O)O[C@@H]2C=C(COC(C)=O)CC/C=C(\CO)CC[C@@H]12,activity,[1],-83.7%
same,"activity change, negative = inhibition",[2],2.22%
same,activity,[3],2.08%
same,activity,[4],0.0072%
C[C@]12CC[C@@H]3c4ccc(OS(=O)(=O)O)cc4CC[C@H]3[C@@H]1CCC2=O,Potency,[5],8.49 µM (active)
same,outcome,[6],inactive
same,outcome,[7],inactive
same,Potency,[8],inactive
same,outcome,[9],inactive
CC12CCC3C1C(c1c(cc(O)c(C(=O)c4ccccc4)c1O)O2)C3(C)C (stereo unspecified),activity,[1],-35.5%
same,Potency,[2],21.1 µM (active)
same,activity,[3],-25.6%
same,activity,[4],-30.9%
CO[C@H]1C[C@@H]2CC[C@@H](C)[C@@](O)(O2)C(=O)C(=O)N2CCCC[C@H]2C(=O)O[C@H]([C@@H](C)C[C@@H]2CC[C@@H](O)[C@H](OC)C2)CC(=O)[C@H](C)/C=C(\C)[C@@H](O)[C@@H](OC)C(=O)[C@H](C)C[C@H](C)/C=C/C=C/C=C/1C,Potency,[10],25.8 µM (active)
same,outcome,[11],inactive
CN1CCN(C(=O)CN[C@@H]2C[C@H]2c2ccc(OCc3ccccc3)cc2)CC1,Potency,[10],20.5 µM (active)
COc1cc(C[C@H]2C(=O)OC[C@@H]2Cc2ccc(OC)c(OC)c2)ccc1O,outcome,[11],inactive
CC1(CO)CC(O)[C@]2(C(=O)O)CCC34CC3(C=CC3[C@]5(C)C(CC[C@]34C)C(C)(CO)[C@@H](O)[C@H](O)[C@@H]5O)C2C1 (stereo partly specified),activity,[1],-56.5%
same,"activity change, negative = inhibition",[2],-5.29% [at 29.8 µM]
same,activity,[3],-2.18%
same,activity,[4],-2.96%
CC(=O)OC/C(=C/C(=O)O)CC[C@@H]1C(C=O)=CC[C@@H]2C(C)(C)CCC[C@@]12C,activity,[1],-75.1%
same,"activity change, negative = inhibition",[2],-3.55%
same,activity,[3],-14%
same,activity,[4],-7.72%
N#CSc1cc(SC#N)c(N)nc1N,activity,[1],-83.2%
same,Potency,[2],4.08 µM (active)
same,activity,[3],-72%
same,activity,[4],-48.1%
COc1ccc(NC(=O)C2C[C@H](C)CC[C@H]2C(C)C)cc1 (stereo partly specified),Potency,[10],inactive
CN(C)c1ccc(NC(=O)NS(=O)(=O)c2ccc(Cl)cc2)cc1,activity,[1],-53.7%
same,Potency,[2],27.1 µM (active)
same,activity,[3],-25%
same,activity,[4],-83.5%
COc1ccc(CCN(C)CCCOc2nsc(-c3ccccc3)n2)cc1OC,activity,[1],-5.88%
same,"activity change, negative = inhibition",[2],-0.0909%
same,activity,[3],-34.1%
same,activity,[4],-10.5%
CC(=O)S[C@@H]1CC2=CC(=O)CC[C@]2(C)[C@H]2CC[C@@]3(C)[C@@H](CC[C@@]34CCC(=O)O4)[C@H]12,Potency,[5],inactive
same,outcome,[6],inactive
same,outcome,[7],inactive
same,Potency,[8],inactive
C=C1C(OC2OC(CO)C(O)C(O)C2O)CC2C(C)(C)C(O)CCC2(C)C1CC/C(C)=C\COC(=O)CC(=O)O (stereo unspecified),Potency,[10],4.83 µM (active)
same,activity,[1],-58.5%
same,"activity change, negative = inhibition",[2],0% [at 19.1 µM]
same,activity,[3],0%
same,activity,[4],2.99%
COc1ccc2nc3n[nH]c(C)c3c(NCCOCCO)c2c1,Potency,[10],3.25 µM (active)
same,activity,[1],-59.3%
same,Potency,[2],27.1 µM (active)
same,activity,[3],-38.5%
same,activity,[4],-54.6%
C=C1C(=O)O[C@@H]2[C@H]3C(C)=CC(=O)C3=C(C)[C@@H](OC(=O)/C(C)=C\C)[C@H](O)[C@@H]12,Potency,[10],3.58 µM (active)
CC#C[C@@H](CC(=O)O)c1ccc(OCc2cccc(-c3ccc(C(F)(F)F)cc3)c2)cc1,activity,[1],-11.2%
same,Potency,[2],inactive
same,activity,[3],-23.8%
same,activity,[4],3.83%
C=C(C(=O)OC)[C@@H]1CC=C2C=CC(=O)[C@H](C)[C@@]2(C)C1,Potency,[10],20.5 µM (active)
O=C(O)CC(O)(CC(=O)O)C(=O)O,outcome,[12],inactive
same,outcome,[13],inactive
Cn1c(SCC(=O)N2CCC[C@H]2C(=O)Nc2ccccc2-c2ccccc2)nc2ccccc21,Potency,[10],inactive
COc1c2c(c(C)c3c1C(=O)OC3)O[C@@]1(C)C[C@@H](OC(C)=O)[C@]34O[C@](OC)(CC[C@]3(C)[C@H]1C2)OC4(C)C,activity,[1],-8.48%
same,"activity change, negative = inhibition",[2],2.06% [at 29.8 µM]
same,activity,[3],-50.2%
same,activity,[4],-7.63%
CC1(C)CCC(C)(C)c2cc(C#Cc3ccc(C(=O)O)cc3)ccc21,Potency,[10],inactive
same,activity,[1],-0.825%
same,"activity change, negative = inhibition",[2],0%
same,activity,[3],-63%
same,activity,[4],-5.22%
C=C1CCCC2(C)CCC(C(C)(C)OC3OC(C)C(O)C(O)C3OC(=O)/C(C)=C\C)CC12 (stereo unspecified),Potency,[10],10 µM (active)
Cn1nc(C(C)(C)C)cc1C(=O)N[C@@H](Cc1cccc(Cl)c1)C(=O)NCC#N,outcome,[11],inactive
same,Potency,[14],inactive
CNCCC(c1cccs1)c1ccc(O)c2ccccc12 (stereo unspecified),activity,[1],-4.76%
same,"activity change, negative = inhibition",[2],2.71%
same,activity,[3],-7.38%
same,activity,[4],-1.78%
C=C1CC2[C@@]3(C)C=CC(=O)C(C)(C)C3=C(O)C(=O)[C@@]2(C)C2(C(=O)OC)C(=O)C(C)OC(=O)[C@@]12C (stereo partly specified),Potency,[10],8.93 µM (active)
CCc1c(Cl)c(O)c(Cl)c(O)c1C(=O)O[C@H]1[C@H](O)[C@H](OC)[C@H](OC/C2=C\C=C\C[C@H](O)/C(C)=C\[C@H](CC)[C@@H](O[C@@H]3OC(C)(C)[C@@H](OC(=O)C(C)C)[C@H](O)[C@@H]3O)/C(C)=C/C(C)=C/C[C@@H]([C@@H](C)O)OC2=O)O[C@@H]1C,activity,[1],-16.7%
same,"activity change, negative = inhibition",[2],-5.75% [at 29.8 µM]
same,activity,[3],-8.66%
same,activity,[4],-8.05%
CCN(CC)CCCCCCNc1cc(OC)cc2c(C)ccnc12,Potency,[10],12.9 µM (active)
same,activity,[1],-3.27%
same,"activity change, negative = inhibition",[2],-0.864%
same,activity,[3],0.614%
same,activity,[4],2.1%
CC(C)=CCc1cc2c(cc1O)OC[C@H]1c3ccc(O)cc3O[C@@H]21,Potency,[10],14.2 µM (active)
C=C1C(=O)OC2CC(C)C(CCC(C)O)=CCC12 (stereo unspecified),Potency,[10],16.3 µM (active)
same,activity,[1],-95.7%
same,"activity change, negative = inhibition",[2],-4.2%
same,activity,[3],-3.12%
same,activity,[4],-3.4%
CC(=O)O[C@H]1[C@@]2(O)C[C@H](C)[C@H](OC(=O)c3ccccc3)[C@@H]2[C@@H](OC(=O)CO)[C@]2(OC(C)=O)C[C@H]3C(=O)C(C)(C)C[C@@H]3[C@@]1(C)[C@H]2OC(C)=O,Potency,[10],inactive
Cc1cnc(-c2ccccc2C(C)C)nc1NCc1ccc(-n2ccnn2)cc1,outcome,[11],inactive
N#Cc1ccc(N2N=C3c4ccc(C(=O)O)cc4CC[C@@H]3[C@@H]2C2CCCC2)cc1Cl,activity,[1],7.42%
same,"activity change, negative = inhibition",[2],-0.344%
same,activity,[3],-82.8%
same,activity,[4],0.228%
C=C1C(=O)OC[C@@H]1C/C=C(\C)CC1CC(C)C(=O)O1 (stereo partly specified),Potency,[10],23 µM (active)
same,activity,[1],-80%
same,"activity change, negative = inhibition",[2],-0.246%
same,activity,[3],0.776%
same,activity,[4],0.671%
CC(=O)c1c(C)cc2cccc(O)c2c1O[C@@H]1O[C@H](CO)[C@@H](O)[C@H](O)[C@H]1O,Potency,[10],12.7 µM (active)
CCCCCCCOc1cc2c(cc1/C(C)=C/c1ccc(C(=O)O)cc1)C(C)(C)CCS2(=O)=O,activity,[1],-11.5%
same,Potency,[2],27.1 µM (active)
same,activity,[3],-71.1%
same,activity,[4],-11.4%
C=C1C(=O)O[C@@H]2/C=C(\CO)CC/C=C(\CO)[C@H](OC(C)=O)C(OC(=O)C(C)CC)C12 (stereo partly specified),Potency,[10],5.02 µM (active)
O=C(NC[C@H]1CN(c2ccc(N3CCOCC3=O)cc2)C(=O)O1)c1ccc(Cl)s1,outcome,[11],inactive
